Test results: the supplement of paper PMC3334620
In all, about 33,000 sequences were measured (“E-score (-0.5 to 0.5)”: median about -0.012, highest 2% from about 0.29 on). Shown is part of a subset that was picked to be rich in the highest values.

These sequences were tested against T1, Ybr033w (UniProt P38073) (assay: PBM E-score (8-mer binding enrichment) (E-score (-0.5 to 0.5)); higher = stronger / more preferred TF binding). Conditions: protein concentration: 200 nM; construct: GST-full length.
T1 sequence: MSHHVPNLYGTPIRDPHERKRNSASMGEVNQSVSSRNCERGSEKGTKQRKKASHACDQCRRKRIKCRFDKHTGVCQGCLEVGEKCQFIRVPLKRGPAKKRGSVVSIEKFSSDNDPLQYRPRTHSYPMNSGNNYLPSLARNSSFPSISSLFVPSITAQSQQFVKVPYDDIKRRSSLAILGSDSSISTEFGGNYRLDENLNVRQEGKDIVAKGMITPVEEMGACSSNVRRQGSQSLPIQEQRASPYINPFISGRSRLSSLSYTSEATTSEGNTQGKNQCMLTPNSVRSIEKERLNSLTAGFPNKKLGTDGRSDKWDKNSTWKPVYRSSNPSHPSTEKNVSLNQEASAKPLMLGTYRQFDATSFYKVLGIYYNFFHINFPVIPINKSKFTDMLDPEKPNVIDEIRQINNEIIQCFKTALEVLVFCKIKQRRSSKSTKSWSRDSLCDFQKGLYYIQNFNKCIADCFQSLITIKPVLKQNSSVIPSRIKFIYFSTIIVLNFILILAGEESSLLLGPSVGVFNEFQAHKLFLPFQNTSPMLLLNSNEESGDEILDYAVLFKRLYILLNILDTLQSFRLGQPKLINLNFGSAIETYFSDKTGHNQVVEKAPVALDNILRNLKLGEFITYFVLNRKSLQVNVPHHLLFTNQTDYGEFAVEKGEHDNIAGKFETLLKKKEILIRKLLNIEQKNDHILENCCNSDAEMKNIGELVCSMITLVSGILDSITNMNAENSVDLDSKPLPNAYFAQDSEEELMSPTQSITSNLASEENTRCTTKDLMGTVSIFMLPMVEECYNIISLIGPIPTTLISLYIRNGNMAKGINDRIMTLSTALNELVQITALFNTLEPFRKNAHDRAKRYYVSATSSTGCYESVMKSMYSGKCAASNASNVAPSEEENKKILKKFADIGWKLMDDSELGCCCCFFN
Procedure: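 Universal 'all 10-mer' protein binding microarrays (Agilent AMADID 015681) probed with GST-tagged S. cerevisiae TFs (full-length or DBD) made by in vitro transcription/translation (PURExpress), about 100-200 nM. Bound TF was detected with fluorescent anti-GST. Each ungapped 8-mer (which stands for itself and its reverse complement) is scored by the PBM enrichment score (E-score), a modified Wilcoxon-Mann-Whitney statistic from -0.5 to +0.5, computed with the Universal PBM Analysis Suite. Scale: above 0.35 generally sequence-specific binding.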

| Sequence | PBM E-score |
| --- | --- |
| CAATGATC | 0.0568 |
| CTAAATTA | 0.173 |
| CATCAAAA | 0.108 |
| AAACGGAA | 0.341 |
| CCGCCTGA | -0.172 |
| CGGTGATA | 0.178 |
| ACCTTTTA | -0.0294 |
| GATTTTCC | 0.416 |
| ACATGATA | 0.32 |
| CAAGCCAG | -0.0473 |
| CTCTGCTC | -0.16 |
| TTAATAAA | 0.381 |
| AGGTAGTC | -0.165 |
| ACTTATAA | 0.305 |
| CCGTCGAG | 0.102 |
| AGGAATAG | 0.134 |
| AAATACTC | 0.316 |
| ACCGACCT | -0.172 |
| AGGCAACT | 0.174 |
| GGGAACAC | 0.0998 |
| AATTATCT | 0.264 |
| GAAATTAA | 0.294 |
| TCTTATAA | 0.0725 |
| ATGGAAAG | 0.122 |
| GAGCAAAA | 0.0833 |

| Sequence | PBM E-score |
| --- | --- |
| AAGTTATA | 0.166 |
| ACGCACAC | 0.157 |
| TATCACAA | 0.18 |
| ATTTACAG | 0.149 |
| ACTACTAT | 0.328 |
| CAGATCGC | -0.164 |
| AGTAAGAA | 0.208 |
| ATTAGAGA | 0.115 |
| CTCAATGC | -0.0435 |
| AATTGTAC | 0.337 |
| CATTAAAG | 0.147 |
| CGGGAACA | 0.331 |
| AGTAGTTC | 0.307 |
| AAATGATC | 0.328 |
| AAATTTTC | 0.258 |
| ACTAACGG | -0.0153 |
| GATCTATA | 0.157 |
| AATTGTTC | 0.339 |
| GTACCACA | 0.121 |
| CTCCATGA | 0.0454 |
| GTAATCCA | 0.0788 |
| CAGCCGTC | -0.0893 |
| CATAGTTC | -0.0864 |
| GGTGGCCA | -0.292 |
| GACTGTTA | 0.0926 |

| Sequence | PBM E-score |
| --- | --- |
| AAACACCC | 0.0312 |
| ATTATATC | 0.256 |
| AACTATAC | 0.151 |
| TCATATAA | 0.179 |
| CTTGTAGA | -0.145 |
| ATTAACAG | 0.0928 |
| ATTAACAA | 0.382 |
| ATGTTCCC | 0.199 |
| CTACAAAA | 0.00298 |
| ACTGGCCC | 0.0468 |
| ATTAATAA | 0.302 |
| CTCGTGGC | -0.173 |
| AGAGGAGG | -0.26 |
| ATAAATCG | 0.218 |
| AGATTTTA | 0.109 |
| ACACCAGA | 0.059 |
| CAAGAACC | 0.137 |
| ATTAATTC | 0.291 |
| GATTCTGC | 0.0635 |
| TGATTAAA | 0.27 |
| CGAGAGCA | -0.0204 |
| AATCTTTC | 0.00719 |
| CCGCTAAC | -0.0857 |
| AAATAGAG | 0.247 |
| AATGATGT | 0.17 |

| Sequence | PBM E-score |
| --- | --- |
| AGTGGAAA | 0.146 |
| AACTACCG | 0.0353 |
| ACTTACCC | 0.114 |
| CTGGAGAA | -0.115 |
| GAAGCGCC | -0.0866 |
| GTACAGAC | -0.1 |
| AACATAAT | 0.295 |
| CGTATAGC | -0.0573 |
| ACGAGGAC | -0.181 |
| TACTGGCA | -0.0764 |
| GAGAAAAA | 0.155 |
| CGTAATTC | 0.0565 |
| AAAATCCA | 0.339 |
| AGATCTGA | -0.108 |
| ATAATACC | 0.187 |
| CAATTAAC | 0.224 |
| GGATAATA | 0.349 |
| ACACGTGT | -0.0649 |
| ATAATAAC | 0.159 |
| AAGGAAAC | 0.0412 |
| AATAAAAG | 0.0821 |
| TAGATTCA | 0.0876 |
| CGTATTTC | 0.0631 |
| CAATAAAA | 0.225 |
| TGTTATAA | 0.19 |

| Sequence | PBM E-score |
| --- | --- |
| TATCCGCA | 0.306 |
| CCCGGGAG | -0.0399 |
| ATAATGAA | 0.331 |
| ATGAAGAA | 0.126 |
| CGGGGGAG | -0.329 |
| CCACCGGA | 0.172 |
| GTCGTTTA | 0.0819 |
| AAAGCTCT | -0.262 |
| AGTTGGAG | -0.0321 |
| CCAATCAA | 0.075 |
| TAATATCA | 0.319 |
| GACGGAAA | 0.227 |
| AGAACATA | 0.192 |
| ATATCCAT | 0.196 |
| AAATATAG | 0.305 |
| ATGAACTC | 0.0731 |
| GATTTACA | 0.297 |
| ATTCTCCA | 0.175 |
| AAAGTACT | 0.177 |
| CCAAAAAA | 0.332 |
| ACGAATAT | 0.295 |
| AAATTATA | 0.215 |
| ATAATTGG | 0.157 |
| CGCCCCAA | -0.118 |
| TACGGGGA | -0.183 |

| Sequence | PBM E-score |
| --- | --- |
| ATTAGTTG | 0.265 |
| GGGACCCC | -0.33 |
| ATAGCTGG | -0.0109 |
| CATAAAAC | 0.0263 |
| CCGGAACA | 0.447 |
| ATAGCGGC | -0.106 |
| AGCATACG | -0.0246 |
| AGAAGACG | 0.123 |
| AGCAGAGC | -0.0843 |
| CTGGAAAG | -0.189 |
| CGAATTGC | -0.0195 |
| CGTATTTA | 0.311 |
| AGATACAG | 0.22 |
| GAGTTTTA | 0.146 |
| CGGATGAG | -0.0297 |
| ACATAATA | 0.247 |
| ACATTAAT | 0.235 |
| AGATTTTC | 0.322 |
| ACTGCAGC | -0.136 |
| CATTGATC | 0.236 |
| TGGATCAA | 0.377 |
| GCATAGCA | 0.0192 |
| GACTAGTA | 0.0157 |
| AATAGGAG | -0.253 |
| ACCAAAAA | 0.332 |

| Sequence | PBM E-score |
| --- | --- |
| ACCTTTAA | 0.126 |
| CATATTGA | 0.0393 |
| AATTTTAT | 0.331 |
| AGCGCATC | 0.0587 |
| TAATTTAA | 0.343 |
| CCGTCGCC | -0.247 |
| AAGATTAG | 0.219 |
| ATAAAAAG | 0.316 |
| CAATTATG | 0.08 |
| CTTAATAC | 0.136 |
| CTTACTTA | 0.0259 |
| GTTAATCA | 0.277 |
| GTGCCCGA | -0.142 |
| GATATCGC | 0.119 |
| GTATCAGA | 0.106 |
| TAAAACAA | 0.177 |
| GATAAACC | 0.236 |
| CATTGAAA | 0.29 |
| CGGAAGAG | -0.108 |
| CCCGGGAC | -0.322 |
| ACGGGCTA | -0.252 |
| AGTATTTC | 0.34 |
| TAAACTCA | 0.147 |
| ATAATAAT | 0.305 |
| CATTAACA | 0.139 |
